Among the test systems are SR leukemia; RPMI-8226 leukemia; OVCAR-8 ovarian; OVCAR-5 ovarian; OVCAR-4 ovarian; SK-OV-3 ovarian; IGROV1 ovarian; OVCAR-3 ovarian; HS 578T breast; NCI/ADR-RES ovarian.
Common to all, as to experiment: NCI-60 one-dose screen, 48 h (100 = growth as untreated, 0 = no growth, -100 = all killed)
Holding throughout (settings): 10 µM unless noted

Several values for one entry are separate records, joined by “and”; a condition that tells them apart may be missing. Equal entries are not always repeated. This is part of a sample that, as a whole, favours compounds with a hit. Of some 83,000 tested, about 20% had one in any assay.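 Cell lines were cultured in 96-well plates, exposed to a single compound concentration, and assessed for percent growth 48 hours later.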 Activity calls are given as the source filed them. How the source made its calls: active means growth percent below 10; inactive means the rest.

Turning to `CCCC(=O)Oc1ccc(CC)cc1`, the growth with SR leukemia was 90.5% (inactive); in the experiment on RPMI-8226 leukemia, 108% (inactive); in the experiment on OVCAR-8 ovarian, 98.1% (inactive); in the experiment on OVCAR-5 ovarian, 102% (inactive); in the experiment on OVCAR-4 ovarian it was 97.3% (inactive); in the experiment on SK-OV-3 ovarian it was 103% (inactive). Also, the growth was 104% (inactive) in the experiment with IGROV1 ovarian, 115% (inactive) with OVCAR-3 ovarian, 113% (inactive) in the experiment with HS 578T breast and 105% (inactive) with NCI/ADR-RES ovarian.

Regarding `CC1(CO)CCCC1NCCNC1CCCC1(C)CO` (stereo not given), the growth in the experiment with SR leukemia was 95.9% (inactive); with RPMI-8226 leukemia, 102% (inactive) and 97% (inactive); with OVCAR-8 ovarian, 97.8% (inactive) and 102% (inactive); in the experiment with OVCAR-5 ovarian, 110% (inactive) and 98.9% (inactive); in the experiment on OVCAR-4 ovarian it was 90.4% (inactive) and 101% (inactive); with SK-OV-3 ovarian, 111% (inactive) and 101% (inactive). The growth was 115% (inactive) and 107% (inactive) with IGROV1 ovarian; 128% (inactive) and 112% (inactive) in the experiment on OVCAR-3 ovarian; 112% (inactive) and 106% (inactive) with HS 578T breast; 105% (inactive) and 107% (inactive) in the experiment on NCI/ADR-RES ovarian.

Turning to `OC1CCCN(Cc2ccccc2)C1` (stereo not given), the growth was 88.6% (inactive) in the experiment on SR leukemia; 90.5% (inactive) with RPMI-8226 leukemia; 105% (inactive) with OVCAR-8 ovarian; 108% (inactive) in the experiment with OVCAR-5 ovarian; 129% (inactive) in the experiment on OVCAR-4 ovarian; 99.7% (inactive) in the experiment on SK-OV-3 ovarian. For the same compound, the growth was 112% (inactive) with IGROV1 ovarian, 113% (inactive) with OVCAR-3 ovarian, 118% (inactive) in the experiment with HS 578T breast and 101% (inactive) in the experiment on NCI/ADR-RES ovarian.

Turning to `COc1ccc(/C=N/Nc2nc3ccccc3s2)cc1`, the growth with SR leukemia is 87.9% (inactive); with RPMI-8226 leukemia, 104% (inactive); with OVCAR-8 ovarian it was 105% (inactive); with OVCAR-5 ovarian it was 103% (inactive); with OVCAR-4 ovarian it was 87.5% (inactive); with SK-OV-3 ovarian, 90% (inactive). Also, the growth with IGROV1 ovarian is 68.5% (inactive); with OVCAR-3 ovarian it was 86.4% (inactive); in the experiment with HS 578T breast it was 105% (inactive); in the experiment with NCI/ADR-RES ovarian it was 98.7% (inactive).

For the compound `CCOC(=O)NC(N)=O`, the growth was 90.3% (inactive) and 108% (inactive) in the experiment on SR leukemia; 101% (inactive) and 99.4% (inactive) in the experiment on RPMI-8226 leukemia; 102% (inactive) and 97% (inactive) in the experiment on OVCAR-8 ovarian; 101% (inactive) in the experiment on OVCAR-5 ovarian; 116% (inactive) and 106% (inactive) in the experiment with OVCAR-4 ovarian; 104% (inactive) and 114% (inactive) with SK-OV-3 ovarian. For the same compound, the growth in the experiment on IGROV1 ovarian was 98% (inactive) and 110% (inactive); in the experiment on OVCAR-3 ovarian it was 113% (inactive) and 125% (inactive); in the experiment with HS 578T breast, 102% (inactive) and 107% (inactive); in the experiment with NCI/ADR-RES ovarian, 105% (inactive) and 107% (inactive).

Take `Clc1ccc2c(c1)N(C1CCCN(Cc3ccccc3)C1)c1ccccc1S2` (stereo not given): the growth was 16.1% (inactive) in the experiment on SR leukemia; 25.9% (inactive) in the experiment with RPMI-8226 leukemia; 37.9% (inactive) with OVCAR-8 ovarian; 73.4% (inactive) in the experiment on OVCAR-5 ovarian; 79.9% (inactive) in the experiment with OVCAR-4 ovarian; 26.8% (inactive) with SK-OV-3 ovarian. The growth in the experiment on IGROV1 ovarian is 43.8% (inactive); with OVCAR-3 ovarian, 53.3% (inactive); with HS 578T breast it was 14.4% (inactive); with NCI/ADR-RES ovarian, 24.8% (inactive).

In the case of `CC(=O)c1cc2ccccc2o1`, the growth in the experiment with SR leukemia was 98.3% (inactive); in the experiment with RPMI-8226 leukemia, 98.6% (inactive); with OVCAR-8 ovarian it was 115% (inactive); with OVCAR-5 ovarian it was 87.7% (inactive); with OVCAR-4 ovarian, 114% (inactive); in the experiment on SK-OV-3 ovarian it was 96.8% (inactive). Besides, the growth with IGROV1 ovarian is 110% (inactive); with OVCAR-3 ovarian it was 114% (inactive); with HS 578T breast, 108% (inactive); in the experiment with NCI/ADR-RES ovarian it was 102% (inactive).

In the case of `O=[N+]([O-])c1cccc2ccc(N/N=C/c3ccccc3O)nc12`, the growth in the experiment with SR leukemia is 60.4% (inactive); in the experiment on RPMI-8226 leukemia it was 6.55% (active) and 93.4% (inactive); in the experiment on OVCAR-8 ovarian, 91.9% (inactive) and 95% (inactive); in the experiment with OVCAR-5 ovarian, 113% (inactive) and 116% (inactive); with OVCAR-4 ovarian it was 93.3% (inactive) and 100% (inactive); in the experiment on SK-OV-3 ovarian, 108% (inactive) and 111% (inactive). The growth in the experiment with IGROV1 ovarian was -10.5% (active); with OVCAR-3 ovarian, 40.5% (inactive) and 101% (inactive); in the experiment with HS 578T breast, 83.6% (inactive) and 98.7% (inactive); in the experiment on NCI/ADR-RES ovarian, 59% (inactive) and 106% (inactive).

Consider `O=c1[nH]c(=O)n(C2OC(CO)C(O)C2O)cc1I` (stereo not given), for which the growth with SR leukemia is 96.1% (inactive) and 114% (inactive); in the experiment on RPMI-8226 leukemia it was 107% (inactive); in the experiment with OVCAR-8 ovarian, 98.9% (inactive) and 95.7% (inactive); with OVCAR-5 ovarian it was 107% (inactive) and 104% (inactive); with OVCAR-4 ovarian, 100% (inactive) and 102% (inactive); in the experiment with SK-OV-3 ovarian, 110% (inactive) and 102% (inactive). Moreover, the growth was 103% (inactive) and 106% (inactive) with IGROV1 ovarian; 117% (inactive) and 121% (inactive) with OVCAR-3 ovarian; 108% (inactive) and 98.3% (inactive) with HS 578T breast; 109% (inactive) and 97.4% (inactive) in the experiment on NCI/ADR-RES ovarian.

For the compound `N=C(N)N1CCc2ccccc2C1`, the growth with SR leukemia is 75.1% (inactive) and 93.9% (inactive); in the experiment on RPMI-8226 leukemia, 74.5% (inactive) and 80.8% (inactive); with OVCAR-8 ovarian it was 89.9% (inactive) and 103% (inactive); in the experiment on OVCAR-5 ovarian, 88.4% (inactive); in the experiment on OVCAR-4 ovarian it was 95.4% (inactive) and 117% (inactive); in the experiment on SK-OV-3 ovarian it was 101% (inactive) and 107% (inactive). Further, the growth is 102% (inactive) in the experiment with IGROV1 ovarian; 104% (inactive) and 101% (inactive) with OVCAR-3 ovarian; 85.9% (inactive) and 98.4% (inactive) with HS 578T breast; 92.9% (inactive) and 114% (inactive) in the experiment on NCI/ADR-RES ovarian.

On to `N=C(N=C(N)N)N1CCOCC1`, for which the growth was 103% (inactive) with SR leukemia; 113% (inactive) and 107% (inactive) with RPMI-8226 leukemia; 105% (inactive) and 106% (inactive) in the experiment with OVCAR-8 ovarian; 99.3% (inactive) with OVCAR-5 ovarian; 95.4% (inactive) and 108% (inactive) in the experiment with OVCAR-4 ovarian; 101% (inactive) and 104% (inactive) in the experiment on SK-OV-3 ovarian. Also, the growth with IGROV1 ovarian is 100% (inactive) and 109% (inactive); in the experiment on OVCAR-3 ovarian, 114% (inactive) and 107% (inactive); with HS 578T breast, 105% (inactive) and 100% (inactive); with NCI/ADR-RES ovarian it was 105% (inactive) and 98.8% (inactive).

Consider `O=C(O)c1c2c(nc3ccccc13)Cc1ccccc1-2`, for which the growth in the experiment on SR leukemia was 94.9% (inactive) and 98% (inactive); with RPMI-8226 leukemia, 97% (inactive) and 84.1% (inactive); in the experiment on OVCAR-8 ovarian, 96.3% (inactive) and 96.2% (inactive); in the experiment with OVCAR-5 ovarian, 109% (inactive) and 88.1% (inactive); in the experiment on OVCAR-4 ovarian it was 116% (inactive) and 97.6% (inactive); with SK-OV-3 ovarian, 99.7% (inactive) and 102% (inactive). For the same compound, the growth is 121% (inactive) and 85.6% (inactive) with IGROV1 ovarian; 102% (inactive) and 95.6% (inactive) in the experiment on OVCAR-3 ovarian; 94.1% (inactive) and 84.2% (inactive) in the experiment on HS 578T breast; 107% (inactive) and 95.7% (inactive) in the experiment with NCI/ADR-RES ovarian.

On to `COc1ccc2oc3c(ccc[n+]3C)c(=O)c2c1`, for which the growth is 119% (inactive) in the experiment on SR leukemia; 104% (inactive) with RPMI-8226 leukemia; 96.5% (inactive) in the experiment with OVCAR-8 ovarian; 98.9% (inactive) in the experiment on OVCAR-5 ovarian; 108% (inactive) with OVCAR-4 ovarian; 99.7% (inactive) with SK-OV-3 ovarian. For the same compound, the growth in the experiment on IGROV1 ovarian was 108% (inactive); in the experiment on OVCAR-3 ovarian it was 109% (inactive); in the experiment with HS 578T breast, 99.8% (inactive); with NCI/ADR-RES ovarian, 108% (inactive).

As for `Nc1nc(-c2ccccn2)cc(-c2cc(-c3ccccn3)nc(N)n2)n1`, the growth in the experiment with SR leukemia was 92% (inactive); in the experiment on RPMI-8226 leukemia it was 111% (inactive); in the experiment on OVCAR-8 ovarian it was 106% (inactive); in the experiment on OVCAR-5 ovarian, 109% (inactive); with OVCAR-4 ovarian it was 105% (inactive); in the experiment on SK-OV-3 ovarian, 119% (inactive). Moreover, the growth was 108% (inactive) in the experiment on IGROV1 ovarian, 110% (inactive) with OVCAR-3 ovarian, 127% (inactive) in the experiment with HS 578T breast and 107% (inactive) in the experiment on NCI/ADR-RES ovarian.

Consider `COc1cc(NCCCCCCCNC(C)C)c2nccc(C)c2c1`, for which the growth was 80.1% (inactive) and 36.1% (inactive) in the experiment on SR leukemia; 81.1% (inactive) and 92.7% (inactive) in the experiment with RPMI-8226 leukemia; 86.4% (inactive) and 89.7% (inactive) in the experiment on OVCAR-8 ovarian; 88.3% (inactive) and 96.9% (inactive) in the experiment with OVCAR-5 ovarian; 15.8% (inactive) in the experiment with OVCAR-4 ovarian; 93.8% (inactive) and 72.9% (inactive) with SK-OV-3 ovarian. The growth in the experiment with IGROV1 ovarian was 82.3% (inactive) and 85.9% (inactive); in the experiment on OVCAR-3 ovarian, 22.8% (inactive) and 26.4% (inactive); in the experiment on HS 578T breast it was 95% (inactive) and 68.8% (inactive); in the experiment on NCI/ADR-RES ovarian it was 88.1% (inactive) and 84.6% (inactive).

For `S=c1nn[nH]n1C1CCCCC1`, the growth in the experiment with SR leukemia was 101% (inactive); in the experiment on RPMI-8226 leukemia, 109% (inactive); with OVCAR-8 ovarian, 95.4% (inactive); in the experiment with OVCAR-5 ovarian, 117% (inactive); with OVCAR-4 ovarian it was 109% (inactive); with SK-OV-3 ovarian, 137% (inactive). Moreover, the growth in the experiment on IGROV1 ovarian was 104% (inactive); in the experiment with OVCAR-3 ovarian, 104% (inactive); in the experiment with HS 578T breast, 95.7% (inactive); in the experiment with NCI/ADR-RES ovarian, 112% (inactive).

The values are drawn from PubChem BioAssay (NCI).
